In the supplement of paper PMC9794691:

System: PC9
Experiment: area under confluence curve of osimertinib + compound combination regimen (DTP regrowth); compare to osimertinib-only DTP control AUC of the same experiment (AUC (confluence x time, arbitrary))
Experimental: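 compare to osimertinib-only DTP control AUC of the same experiment; Long-term drug-tolerant persister (DTP) screen in EGFR-mutant NSCLC cell lines in 48-well plates. The test compound was given at one fixed dose with osimertinib, either upfront (from day 0 to the DTP stage at 10-21 days, then drug-free medium) or sequentially (osimertinib alone to the DTP stage, then the test compound). IncuCyte confluence was tracked until osimertinib-only controls regrew, and AUC was computed in Prism. AUC scale depends on experiment duration, so each row carries the same-experiment osimertinib-only DTP and DMSO control AUCs; combination activity = control minus combo AUC. Osimertinib dose not stated.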

[1] = test compound dose 300 nM, dosing schedule: sequential, osimertinib-only DTP control AUC in same experiment: 3562, DMSO control AUC in same experiment: 31840
[2] = test compound dose 300 nM, dosing schedule: upfront, osimertinib-only DTP control AUC in same experiment: 19015, DMSO control AUC in same experiment: 31840

SMILES: COC(=O)c1ccc([C@H]2c3[nH]c4ccccc4c3C[C@H](C(=O)OC)N2C(=O)CCl)cc1 + C=CC(=O)Nc1cc(Nc2nccc(-c3cn(C)c4ccccc34)n2)c(OC)cc1N(C)CCN(C)C [osimertinib]
- area under confluence curve (test compound dose 100 nM, dosing schedule: sequential, osimertinib-only DTP control AUC in same experiment: 8716, DMSO control AUC in same experiment: 45737): 655
- area under confluence curve (test compound dose 100 nM, dosing schedule: sequential, osimertinib-only DTP control AUC in same experiment: 10175, DMSO control AUC in same experiment: 27958): 1250
- area under confluence curve (test compound dose 100 nM, dosing schedule: sequential, osimertinib-only DTP control AUC in same experiment: 14030, DMSO control AUC in same experiment: 30326): 1840
- area under confluence curve (test compound dose 100 nM, dosing schedule: upfront, osimertinib-only DTP control AUC in same experiment: 11096, DMSO control AUC in same experiment: 45737): 12700
- area under confluence curve (test compound dose 100 nM, dosing schedule: upfront, osimertinib-only DTP control AUC in same experiment: 16134, DMSO control AUC in same experiment: 27958): 13900
- area under confluence curve (test compound dose 100 nM, dosing schedule: upfront, osimertinib-only DTP control AUC in same experiment: 20885, DMSO control AUC in same experiment: 30326): 13600

SMILES: NC1(C(=O)N[C@@H](CCO)c2ccc(Cl)cc2)CCN(c2nc[nH]c3nccc2-3)CC1 [Capivasertib] + C=CC(=O)Nc1cc(Nc2nccc(-c3cn(C)c4ccccc34)n2)c(OC)cc1N(C)CCN(C)C [osimertinib]
- area under confluence curve [1]: 1390
- area under confluence curve (test compound dose 300 nM, dosing schedule: sequential, osimertinib-only DTP control AUC in same experiment: 10725, DMSO control AUC in same experiment: 30578): 2030
- area under confluence curve (test compound dose 300 nM, dosing schedule: sequential, osimertinib-only DTP control AUC in same experiment: 12535, DMSO control AUC in same experiment: 43316): 2150
- area under confluence curve (test compound dose 300 nM, dosing schedule: upfront, osimertinib-only DTP control AUC in same experiment: 10245, DMSO control AUC in same experiment: 30578): 9240
- area under confluence curve (test compound dose 300 nM, dosing schedule: upfront, osimertinib-only DTP control AUC in same experiment: 15354, DMSO control AUC in same experiment: 43316): 14600
- area under confluence curve [2]: 13200

SMILES: COc1nnc2ccc(N3CCC(c4ccc(OCCN5CCN(C)C(=O)[C@H]5C)cc4)CC3)nn12 + C=CC(=O)Nc1cc(Nc2nccc(-c3cn(C)c4ccccc34)n2)c(OC)cc1N(C)CCN(C)C [osimertinib]
- area under confluence curve [1]: 2500
- area under confluence curve (test compound dose 300 nM, dosing schedule: sequential, osimertinib-only DTP control AUC in same experiment: 10968, DMSO control AUC in same experiment: 21594): 7840
- area under confluence curve (test compound dose 300 nM, dosing schedule: sequential, osimertinib-only DTP control AUC in same experiment: 12231, DMSO control AUC in same experiment: 19076): 5480
- area under confluence curve (test compound dose 300 nM, dosing schedule: sequential, osimertinib-only DTP control AUC in same experiment: 12891, DMSO control AUC in same experiment: 44384): 2120
- area under confluence curve (test compound dose 300 nM, dosing schedule: upfront, osimertinib-only DTP control AUC in same experiment: 16535, DMSO control AUC in same experiment: 19076): 15300
- area under confluence curve (test compound dose 300 nM, dosing schedule: upfront, osimertinib-only DTP control AUC in same experiment: 16570, DMSO control AUC in same experiment: 44384): 19700
- area under confluence curve (test compound dose 300 nM, dosing schedule: upfront, osimertinib-only DTP control AUC in same experiment: 17834, DMSO control AUC in same experiment: 21594): 15800
- area under confluence curve [2]: 27400

SMILES: CN(C)CCCOc1ccc(-c2ccc3ncc4c(c3c2)n(C2CCOCC2)c(=O)n4C)cn1 + C=CC(=O)Nc1cc(Nc2nccc(-c3cn(C)c4ccccc34)n2)c(OC)cc1N(C)CCN(C)C [osimertinib]
- area under confluence curve (test compound dose 300 nM, dosing schedule: sequential, osimertinib-only DTP control AUC in same experiment: 7760, DMSO control AUC in same experiment: 29563): 4600
- area under confluence curve (test compound dose 300 nM, dosing schedule: sequential, osimertinib-only DTP control AUC in same experiment: 15001, DMSO control AUC in same experiment: 22064): 14800
- area under confluence curve (test compound dose 300 nM, dosing schedule: sequential, osimertinib-only DTP control AUC in same experiment: 15044, DMSO control AUC in same experiment: 30604): 3980
- area under confluence curve (test compound dose 300 nM, dosing schedule: upfront, osimertinib-only DTP control AUC in same experiment: 11798, DMSO control AUC in same experiment: 29563): 5590
- area under confluence curve (test compound dose 300 nM, dosing schedule: upfront, osimertinib-only DTP control AUC in same experiment: 20672, DMSO control AUC in same experiment: 30604): 5990
- area under confluence curve (test compound dose 300 nM, dosing schedule: upfront, osimertinib-only DTP control AUC in same experiment: 24924, DMSO control AUC in same experiment: 22064): 22400

SMILES: Cn1cnc2c(F)c(Nc3ccc(Br)cc3Cl)c(C(=O)NOCCO)cc21 [Selumetinib] + C=CC(=O)Nc1cc(Nc2nccc(-c3cn(C)c4ccccc34)n2)c(OC)cc1N(C)CCN(C)C [osimertinib]
- area under confluence curve (test compound dose 300 nM, dosing schedule: sequential, osimertinib-only DTP control AUC in same experiment: 14554, DMSO control AUC in same experiment: 49189): 10400
- area under confluence curve (test compound dose 300 nM, dosing schedule: upfront, osimertinib-only DTP control AUC in same experiment: 24473, DMSO control AUC in same experiment: 49189): 11200

SMILES: COc1ccc(CCc2nc3cc(-c4c(C)noc4C)ccc3n2C[C@H](C)N2CCOCC2)cc1Cl + C=CC(=O)Nc1cc(Nc2nccc(-c3cn(C)c4ccccc34)n2)c(OC)cc1N(C)CCN(C)C [osimertinib]
- area under confluence curve (test compound dose 1000 nM, dosing schedule: sequential, osimertinib-only DTP control AUC in same experiment: 4730, DMSO control AUC in same experiment: 72888): 6290
- area under confluence curve (test compound dose 1000 nM, dosing schedule: sequential, osimertinib-only DTP control AUC in same experiment: 9508, DMSO control AUC in same experiment: 26668): 9310
- area under confluence curve (test compound dose 1000 nM, dosing schedule: sequential, osimertinib-only DTP control AUC in same experiment: 12065, DMSO control AUC in same experiment: 48219): 13500
- area under confluence curve (test compound dose 1000 nM, dosing schedule: upfront, osimertinib-only DTP control AUC in same experiment: 8775, DMSO control AUC in same experiment: 72888): 20400
- area under confluence curve (test compound dose 1000 nM, dosing schedule: upfront, osimertinib-only DTP control AUC in same experiment: 11298, DMSO control AUC in same experiment: 26668): 10700
- area under confluence curve (test compound dose 1000 nM, dosing schedule: upfront, osimertinib-only DTP control AUC in same experiment: 22645, DMSO control AUC in same experiment: 48219): 37300

SMILES: Cc1nc(N2CCC3(CC2)CO[C@@H](C)[C@H]3N)c(CO)nc1-c1cccc(Cl)c1Cl + C=CC(=O)Nc1cc(Nc2nccc(-c3cn(C)c4ccccc34)n2)c(OC)cc1N(C)CCN(C)C [osimertinib]
- area under confluence curve (test compound dose 1000 nM, dosing schedule: sequential, osimertinib-only DTP control AUC in same experiment: 10671, DMSO control AUC in same experiment: 21678): 9600
- area under confluence curve (test compound dose 1000 nM, dosing schedule: sequential, osimertinib-only DTP control AUC in same experiment: 13130, DMSO control AUC in same experiment: 20567): 7660
- area under confluence curve (test compound dose 1000 nM, dosing schedule: upfront, osimertinib-only DTP control AUC in same experiment: 18577, DMSO control AUC in same experiment: 20567): 13500
- area under confluence curve (test compound dose 1000 nM, dosing schedule: upfront, osimertinib-only DTP control AUC in same experiment: 19512, DMSO control AUC in same experiment: 21678): 10500

SMILES: Cc1cc2ncnn2cc1Nc1ncc2c(n1)n(C1CCOCC1)c(=O)n2C + C=CC(=O)Nc1cc(Nc2nccc(-c3cn(C)c4ccccc34)n2)c(OC)cc1N(C)CCN(C)C [osimertinib]
- area under confluence curve (test compound dose 1000 nM, dosing schedule: sequential, osimertinib-only DTP control AUC in same experiment: 15044, DMSO control AUC in same experiment: 30604): 10500
- area under confluence curve (test compound dose 1000 nM, dosing schedule: upfront, osimertinib-only DTP control AUC in same experiment: 20672, DMSO control AUC in same experiment: 30604): 12700

SMILES: CS(=O)(=O)CCNCc1ccc(-c2ccc3ncnc(Nc4ccc(OCc5cccc(F)c5)c(Cl)c4)c3c2)o1 [Lapatinib] + C=CC(=O)Nc1cc(Nc2nccc(-c3cn(C)c4ccccc34)n2)c(OC)cc1N(C)CCN(C)C [osimertinib]
- area under confluence curve (test compound dose 1000 nM, dosing schedule: sequential, osimertinib-only DTP control AUC in same experiment: 16279, DMSO control AUC in same experiment: 29345): 21600
- area under confluence curve (test compound dose 1000 nM, dosing schedule: upfront, osimertinib-only DTP control AUC in same experiment: 19769, DMSO control AUC in same experiment: 29345): 18300
